Data published in PubChem BioAssay (NCI).
About 83,000 compounds went through this panel and 20% of them were active in at least one assay; those are over-represented in the sample as a whole.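 Values shown are percent growth following 48 h exposure of cells in 96-well plates to a single concentration of compound; below 10 was considered active.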 Values without a mark were called inactive. Calls of active or inactive are those of the source.

Legend:
Assay in all cases: NCI-60 one-dose screen, 48 h (100 = growth as untreated, 0 = no growth, -100 = all killed)
Settings in all cases: 10 µM unless noted
[1] = system: T-47D breast
[2] = system: BT-549 breast
[3] = system: MDA-MB-435 melanoma
[4] = system: SW-620 colon
[5] = system: MCF7 breast
[6] = system: HCT-116 colon
[7] = system: HCC-2998 colon
[8] = system: KM12 colon

SMILES	growth [1]	growth [2]	growth [3]	growth [4]	growth [5]	growth [6]	growth [7]	growth [8]
CCc1cccc(C)c1NC(=O)c1sc2nc3c(cc2c1N)CCCCC3	46.7%	58.3%	-16.9% (active)	23.8%	18.9%	21.1%	54.7%	23%
O=S1(=O)N(CCNc2nccc(-c3c(-c4cccc(O)c4)nc4sccn34)n2)CCN1Cc1ccccc1	50.8%	69.9%	45.9%	74.4%	59.5%	45.9%	109%	47.6%
COc1ccc(/C=C/C(=O)c2ccc(Oc3ncnc4ccccc34)cc2)cc1OC	52.3%	60.6%	39.1%	32.2%	8.88% (active)	-42.6% (active)	29.1%	22.6%
CC(C)(c1ccc(OCC(O)CNCc2ccco2)cc1)c1ccc(OCC(O)CNCc2ccco2)cc1 (centres undefined)	72.4%	88.7%	89.5%	90.3%	85.4%	60.2%	46.6%	82.6%
Cc1[nH]c2ccc(F)cc2c1CCNC(=O)C1CCN(C(=O)c2ccc(-c3ccccc3)cc2)CC1	-32.2% (active)	40.8%	56.8%	69.3%	16.5%	32.5%	57%	43.3%
N#Cc1c2c(c(N)[nH]c1=O)C(=O)NC2(O)c1ccccc1 (centres undefined)	103%	105%	109%	111%	99.6%	104%	101%	102%
O=C(Cn1c2ccccc2c2ccncc21)N/N=C\c1ccc2ccccc2c1	35%	52.5%	24.5%	26.4%	11.7%	-41.7% (active)	74.5%	36%
Cc1c(NC(=O)c2sc3nc4c(cc3c2N)CN(Cc2ccccc2)CC4)cccc1C(F)(F)F	48.9%	49.2%	13.1%	19.3%	16.4%	19.5%	64.7%	27%
COc1ccc2c(c1)O/C(=C/c1ccc(OCC(=O)Nc3ccc(S(N)(=O)=O)cc3)cc1)C2=O	97.2%	99.6%	103%	107%	104%	95.2%	105%	99.5%
O=C(Nc1ccc(F)cc1)Nc1ccc(Cl)c([N+](=O)[O-])c1	6.68% (active)	42.4%	21.1%	19%	7.97% (active)	7.12% (active)	20.2%	12.4%
COc1cc(NS(=O)(=O)c2ccc(N)cc2)ncn1	103%	107%	99.8%	108%	94.7%	103%	109%	104%
CCOc1ccc(-n2c(-c3cc(OC)c(OC)c(OC)c3)nnc2-c2ccc(OC)cc2N)cc1	43.4%	84%	81.3%	67.2%	40.6%	63.7%	82.4%	37.8%
O=c1[nH]ccc2nc(N3CCC(O)CC3)nc(Nc3cccc(C(F)(F)F)c3)c12	61.6%	16.5%	7.33% (active)	48.9%	22.4%	42%	83.8%	23%
c1ccc(-c2nc3sc(C(c4ccccc4)c4ccccc4)nn3c2-c2ccccc2)cc1	92.6%	96%	98.9%	91.6%	90.8%	84%	109%	96.1%
Cc1c(C(C)(C)C)cc(C(C)(C)C)c2c1CN(C)CO2	104%	110%	113%	117%	99.8%	104%	101%	113%
Cc1ccc(=O)n(-c2ccc(Br)cc2F)c1	93.7%	94.5%	100%	103%	92.6%	105%	106%	103%
CCCCC(=O)Nc1nc2ccc(SCCC)cc2s1	48%	40.6%	4.42% (active)	34.6%	35%	31.1%	77.1%	34.1%
COC(=O)c1oc2c(C(=O)/C=C/c3ccc(OC)cc3)c(OCCN3CCOCC3)ccc2c1C	14%	-6.36% (active)	20%	-96.8% (active)	10.5%	-73.9% (active)	23.7%	-10.1% (active)
O=C(NCCNc1nccc(-c2c(-c3cccc(O)c3)nc3sccn23)n1)Nc1cc(C(F)(F)F)cc(C(F)(F)F)c1	72%	87.6%	9.9% (active)	73.5%	67.5%	66.3%	65.5%	43.1%
C[C@]12O[C@H]1[C@H](O)c1c(cc(O)c3c1C(=O)c1cccc(O)c1-3)C2=O	100%	95.5%	104%	113%	97.9%	93.4%	112%	103%
COc1ccc(CNc2nc3ccccc3c3c(=O)c4ccccc4sc23)cc1OC	93.5%	103%	91.7%	73.7%	73.9%	68.8%	94%	79.8%
CS(=O)(=O)Nc1cccc(-c2ccc3ncnc(Nc4ccc(F)c(Cl)c4)c3c2)c1	-21.7% (active)	35.4%	38.7%	7.1% (active)	15.3%	16.1%	20.2%	21.6%
CCC1S/C(=N\N=C(/C)c2ccco2)N(c2ccccc2)C1=O (centres undefined)	107%	106%	92.7%	119%	81%	68.6%	112%	86.1%
Cn1cnc([N+](=O)[O-])c1N1c2ccncc2Sc2ccncc21	86%	113%	110%	95.1%	101%	95.7%	114%	103%
COc1ccc(Cn2cc3c(c2-c2cc(OC)c(OC)c(OC)c2)CCc2c(CO)noc2-3)cc1	64.3%	0.154% (active)	-27.1% (active)	21.4%	19.6%	7.89% (active)	26.5%	16.5%
COc1ccc(C(=O)Cn2cnc3c(Nc4cc(C(=O)Nc5ccc(N6CCN(CCO)CC6)cc5)ccc4C)ncnc32)cc1	91.6%	94.9%	105%	105%	87.1%	97.3%	97.4%	99.4%
Cc1cc2c(cc1C)N(C(=O)CCl)CCN2C(=O)CCl	-34.5% (active)	-28.3% (active)	-26.9% (active)	-78.2% (active)	-47.6% (active)	-34% (active)	-97.9% (active)	-85.2% (active)
O=C(O)c1ccc(-n2cc(/C=N/Nc3ccc(Cl)cc3)c(-c3ccc(F)c(F)c3)n2)cc1	65.9%	70%	86.5%	61.3%	46.5%	47.5%	82.6%	69.2%
